JMJD2A Tudor – JMJD2A Tudor domain (human) inhibition; AlphaScreen JMJD2A-Tudor / H3K4me3 peptide binding; hit rate 4.4% among 390,000; Potency, µM (titrated, usually from 114 µM), inactives show at the highest dose activity change, negative = inhibition, usual class: inhibitors; also: % is scaled to controls: 0 for no effect and ±100 for the full control effect; nearly all actives have a fitted effect of over 50% in size
HP1b chromo inh – blocks HP1-beta chromodomain binding to methylated histone tails | P83916 | AlphaScreen HP1-beta / biotin-H3K9me3 peptide binding | Potency, µM (top dose mostly 114 µM), for the others: at the top dose activity change, negative = inhibition, usual class: inhibitors | hit rate 0.56% among 390,000 | AID 540317; also: nearly all actives have a fitted effect of over 70% in size
Target sequence (P83916 whole entry, looked up): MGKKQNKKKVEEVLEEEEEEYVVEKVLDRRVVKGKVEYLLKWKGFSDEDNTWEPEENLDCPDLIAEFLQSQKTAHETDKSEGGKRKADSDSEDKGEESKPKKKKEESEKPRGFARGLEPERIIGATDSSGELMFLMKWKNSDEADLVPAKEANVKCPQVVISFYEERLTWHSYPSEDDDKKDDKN
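HP1-beta protein (50 nM final) preincubated 30 min at room temperature with biotinylated H3(1-18)K9me3 peptide (50 nM) in PBS pH 7.4, 0.01% Tween-20, then compound added for 30 min. AlphaScreen streptavidin donor/nickel chelate acceptor beads (10 ug/mL final), 30 min dark, luminescence read.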
BAZ2B inh – inhibitors of human BAZ2B bromodomain; Q9UIF8; AlphaScreen BAZ2B-H3K14Ac peptide displacement; Potency, µM (doses to about 114 µM), for inactives: at the highest dose activity change, negative = inhibition, actives largely listed as inhibitors; hit rate 4.4% among 360,000; AID 504333; also: % is scaled to controls: 0 for no effect and ±100 for the full control effect; nearly all actives have a fitted effect of over 60% in size
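AlphaScreen displacement: compounds (up to 110uM) incubated 30 min at room temperature with a preformed 50 nM BAZ2B/50 nM biotinylated H3K14Ac peptide complex in PBS pH 7.4 with Tween-20. Donor and acceptor beads at 10 ug/mL final added, 20 min light-protected before reading.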
Sfp inh – blocks B. subtilis Sfp PPTase activity. Potency, µM, for the others: largest response in the series, negative = inhibition, most hits filed as inhibitors. hit rate 3.5% among 310,000. Biochemical Sfp PPTase activity, qHTS. AID 1490;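 also: the enzyme is Sfp with the accession as filed and its product quenches rhodamine fluorescence; 0% = enzyme reaction without inhibitor and -100% = no enzyme wells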
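After 15 min at room temperature with compound, 15 nM Sfp received 5 uM rhodamine-CoA plus 12.5 uM BHQ-2-ybbR (50 mM Hepes pH 7.6, 10 mM MgCl2). Rate came from the fluorescence difference over 30 min, ex 525/em 598 nm.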
PLK1 PBD block – inhibitors of human PLK1 polo-box domain binding. Plk1 PBD binding of FITC phosphopeptide, fluorescence polarization. Potency, µM, for inactives: max response, negative = inhibition, hits mostly inhibitors. hit rate 2.8% among 360,000. AID 720504; also: series mostly up to about 57 µM; % is scaled to controls: 0 for no effect and ±100 for the full control effect; nearly all actives have a fitted effect of over 65% in size
G9a block – inhibitors of human histone lysine methyltransferase G9a | G9a H3K9 monomethylation, AlphaScreen, 2 h | hit rate 8.8% among 350,000 | Q96KQ7 | Potency, µM (highest dose often 102 µM), inactives show at the top dose activity, negative = inhibition, usual class: inhibitors; also: % is scaled to controls: 0 for no effect and ±100 for the full control effect; nearly all actives have a fitted effect of over 75% in size
Target sequence (Q96KQ7 913-1193 limits assumed): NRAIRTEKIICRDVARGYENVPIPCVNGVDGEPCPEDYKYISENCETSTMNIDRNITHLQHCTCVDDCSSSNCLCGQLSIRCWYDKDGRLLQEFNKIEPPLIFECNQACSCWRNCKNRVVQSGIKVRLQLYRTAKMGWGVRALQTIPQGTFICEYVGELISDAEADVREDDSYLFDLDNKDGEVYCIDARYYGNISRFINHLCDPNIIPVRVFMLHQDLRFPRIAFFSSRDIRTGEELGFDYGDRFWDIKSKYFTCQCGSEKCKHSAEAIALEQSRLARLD
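Chemiluminescent proximity detection of H3K9 monomethylation, read after 10 min bead incubation in the dark. Reaction: 20 nM G9a, 500 nM biotin-H3K9 peptide, 20 uM SAM cofactor, 2 h, room temperature, following 15 min enzyme-compound preincubation.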
Active calls of the source: *; ? = inconclusive; . = no result shown; [ ] = dose if it differs, or a comment. Only some compounds are listed: those with a hit (about 12% of all), similar ones and a draw of the others. Calls follow the shape of the dose curve; as a rule, active = well fitted curve in the direction sought with a large enough effect; inconclusive = small, poorly fitted or top-dose-only effect, or another doubt; inactive = no such curve, though single readings can be large; an effect the other way counts as inactive or inconclusive. Potency is read from the fitted curve at half-maximal effect.

SMILES	JMJD2A Tudor	HP1b chromo inh	BAZ2B inh	Sfp inh	PLK1 PBD block	G9a block
COc1ccc(S(=O)(=O)Cc2ccc(C(=O)N3CCN(Cc4ccccc4)CC3)o2)cc1	-31%	21%	-6%	7%	-20%	35µM*
CCn1c(SCC(=O)NCCOC)nc2sc(C)c(C)c2c1=O	.	.	-1%	45µM*	.	-3%[12.7 µM]
CCOc1ccccc1/C=N/N1CCN(Cc2ccccc2)CC1	56µM*	?	50µM*	-25%	-16%	.
CC(C)C(=O)Nc1ccc2nn(-c3ccc(F)cc3)nc2c1	-6%	37%	6%	0%	-6%	?
Cc1ccc(S(=O)(=O)NCCOc2nc(N(C)C)nc(N3CCOCC3)n2)cc1	3%	14%	-3%	-12%	-4%	-10%[12.7 µM]
CCOC(=O)CSc1ccc(S(=O)(=O)N(C)C2CCCCC2)cc1[N+](=O)[O-]	56µM*	-20%	?	22%	-8%	?
NC(=O)[C@@H]1CCCNc2c(F)cc([N+](=O)[O-])cc2C(=O)N[C@@H](CO)C(=O)NCC(=O)N1	-12%	21%	-10%	24%	2%	?
O=C(CCN1C(=O)c2ccccc2C1=O)N1CCN(Cc2ccc(Cl)cc2Cl)CC1	-19%	14%	4%	-5%	-8%	40µM*
Nc1ccccc1Nc1cccc(C(F)(F)F)c1	?	?	50µM*	7%	-10%	6.3µM*
Cc1cc(-c2csc(NC(=O)c3ccc(=O)n(C)n3)n2)c(C)n1CC1CCCO1 (centres undefined)	-24%	26%	?	50µM*	-8%	?
CC1CN(C(=O)COc2ccc3ccccc3c2Br)CC(C)O1 (centres undefined)	1%	26%	1%	1%	-4%	.
CC1(C)CC(=O)C2=C(C1)N1C(=C(C#N)C2c2ccc(Cl)cc2)N=C(N)c2ccccc21 (centres undefined)	?	13%	50µM*	5%	-5%	?
CCOC(=O)C1CCN(C(=O)CCCn2nc(C)c3c(C)n(-c4ccc(C)cc4)nc3c2=O)CC1	-10%	23%	-20%	5%	-9%	12%
Cc1ccc(CN(C)c2nc(-c3cccnc3)nc3ccccc23)o1	-32%	24%	-22%	0%	-14%	40µM*
COCc1c(Br)c(C)nc2sc3c(=O)[nH]nnc3c12	-14%	29%	56µM*	-28%	?	35µM*
O=C(Nc1ccncc1)c1cc(S(=O)(=O)N2CCCC2)ccc1Cl	-8%	32%	.	.	-16%	.
O=C(O)c1cc(N/N=C/C(Cl)=C/c2ccccc2)ccc1Cl	-30%	9%	35µM*	-21%	?	35µM*
COc1ccccc1CNc1nc2nc(C)c(Cl)c(C)n2n1	-7%	26%	-4%	.	.	-21%[59 µM]
CCc1cc2c(nc1CC)CCN(CC/C(C)=N/OC[C@@H](O)[C@@H]1O[C@@H]3OC(C)(C)O[C@@H]3[C@H]1O)C2	.	.	.	-5%	.	.
O=C(CSc1nnc(CNC(=O)c2ccccc2)o1)NCc1ccco1	-23%	42%	-12%	3%	-10%	.
COc1cc(Nc2nc(SCC(=O)c3ccc(Br)cc3)nc3ccccc23)cc(OC)c1	-24%	34%	-9%	.	.	3%[59 µM]
O=c1ccc2cc(S(=O)(=O)NCc3ccc(Cl)cc3)ccc2[nH]1	?	8%	?	.	.	-42%[59 µM]
O=C(NCc1cccc(Cl)c1)c1ccc(NC(=O)N2CC3CCCN3c3ccccc32)cc1 (centres undefined)	?	-12%	?	.	.	10µM*
CC(C)CC(=O)N1CCN(c2ccc([N+](=O)[O-])c(NCc3ccccc3)c2)CC1	50µM*	?	.	.	21µM*	.
Cc1n(CC(O)COC2CCCCC2)c2ccccc2[n+]1C (centres undefined)	79µM*	5%	6%	7%	1%	?
SMILES	JMJD2A Tudor	HP1b chromo inh	BAZ2B inh	Sfp inh	PLK1 PBD block	G9a block
CC(=O)Nc1cccc(NC(=O)CSc2nn3c(=O)c(C)nnc3s2)c1	?	57%	8%	-6%	-18%	34%[12.7 µM]
CC(=O)c1ccc(-n2c(-c3cc(-c4ccco4)[nH]n3)n[nH]c2=S)cc1	?	-11%	?	50µM*	-25%	?
COC(=O)c1c(NC(=O)CN(C)CC(=O)Nc2ccc(C)cc2)sc2c1CCC(C)C2 (centres undefined)	-8%	31%	-1%	.	4%	-12%[59 µM]
COC(=O)[C@@]1(Cc2ccc(F)cc2)[C@H]2c3cc(C(=O)N4CCCC4)n(Cc4ccc(C)o4)c3C[C@H]2CN1C(=O)c1ccccc1	.	.	.	40µM*	-6%	.
CCCCN(CCCNC(=O)c1cc(Nc2ccc(OC)cc2)nc2ccccc12)Cc1ccccc1	-18%	6%	.	.	.	4%[59 µM]
COc1ccc(OCC(O)CN2CCN(c3ccccc3)CC2)cc1 (centres undefined)	?	22%	-12%	3%	5%	29%[0.501 µM]
COc1cc(NC(=O)C2CC2)c(OC)cc1NC(=O)CCC(=O)NC1CCN(Cc2ccccc2)CC1	-15%	20%	-4%	16%	-28%	40µM*
CCOc1ccc(NC(=O)C2CC(=O)N(c3ccc(C(C)C)cc3)C2)cc1 (centres undefined)	-6%	30%	-8%	.	.	-9%[59 µM]
COc1ccc(-c2[nH]c(-c3ccccc3)nc2SCC(=O)NCc2ccco2)cc1OC	-22%	28%	3%	-6%	-8%	-28%
COc1ccc(CNC(=O)CN2C(=O)COc3ccc(S(=O)(=O)N4CCC(C)CC4)cc32)cc1	-23%	10%	-11%	19%	30µM*	17%[59 µM]
O=C(O)c1ccc2c(c1)C(=O)N([C@]1(C(=O)O)CC1c1ccccc1)C2=O (some centres undefined)	?	.	-3%	19%	.	5%[12.7 µM]
COc1cc2c(cc1OC)C(COc1ccccc1OC)N(C(C)=O)CC2 (centres undefined)	-6%	29%	8%	0%	-3%	1%
CC(C)N(Cc1ccccc1)C(=O)c1nc(-c2ccc(Cl)cc2)n2c1CCCCC2	45µM*	-15%	35µM*	.	.	?
CCN1C(=O)S/C(=C/c2ccc(Sc3nc4ccccc4[nH]3)o2)C1=O	-24%	18%	-2%	12%	-10%	11µM*
O=C(CNC1CCCCC1)N1CCc2ccccc2C1	3.2µM*	-10%	71µM*	?	-2%	-46%[12.7 µM]
COC(=O)c1c(NC(=O)CN2CCN(c3ncccn3)CC2)sc(C(N)=O)c1C	-14%	22%	-22%	-4%	-8%	24%
CC(C)CNC(=S)N1CCN(Cc2ccc3c(c2)OCO3)CC1	20µM*	25µM*	22µM*	79µM*	2%	16µM*
CCOC(=O)CNC1CC(=O)N(c2cccc(Cl)c2)C1=O (centres undefined)	?	34%	-5%	-30%	-14%	10µM*
Fc1ccc(NC(=S)Nc2nccs2)cc1	-21%	-28%	-14%	?	?	?
Cc1ccc(-n2c(=O)c3cccnc3n2CC(=O)NCc2ccc(Cl)cc2)cc1	-13%	22%	-11%	.	.	6%[59 µM]
